Laboratory results published in PubChem BioAssay (Tox21).
Results filed as inconclusive are left out. A call without a number means that no potency is given here. Unmarked numbers belong to inactive results. Active and inactive are the calls of the source. Unless noted, calls come from the whole dose curve.

Legend:
[1] = qHTS assay to identify small molecule agonists of the vitamin D receptor (VDR) signaling pathway - cell viability counter screen (AID 743224; active = well fitted cell-killing curve with a large enough effect in the repeat runs; note: series mostly up to about 63 µM; nearly all actives have a fitted effect of over 50% in size)
Summary of the method: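 Viability is measured in the same wells as the VDR-bla reporter assay: after 16 h compound treatment and 2 h substrate loading, CellTiter-Glo is added and luminescence read 30 min later.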

[2] = qHTS assay to identify small molecule antagonists of the vitamin D receptor (VDR) signaling pathway - cell viability counter screen (AID 743225; active = well fitted cell-killing curve with a large enough effect in the repeat runs; note: nearly all actives have a fitted effect of over 50% in size)
Summary of the method: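 Cytotoxicity toward the VDR-bla HEK 293T line was scored by ATP-based CellTiter-Glo luminescence, read in the wells already used for the beta-lactamase readout after 16 h compound treatment under 3 nM 1-alpha,25-dihydroxyvitamin D3 stimulation.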

[3] = qHTS assay to identify small molecule agonists of the NFkB signaling pathway - cell viability counter screen (AID 1159515); note: series mostly up to about 61 µM; nearly all actives have a fitted effect of over 55% in size
Summary of the method: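 Multiplexed viability readout: after the 5 hr compound exposure and 1.5 hr FRET substrate step, CellTiter-Glo reagent went into the same NFkB-bla ME-180 wells; ATP luminescence was measured after 30 min at room temperature.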

[4] = qHTS assay to identify small molecule agonists of the endoplasmic reticulum stress response signaling pathway (AID 1159516; active = well fitted activation curve with a large enough effect in the signal ratio in the repeat runs, not every such curve was filed as active; the % refers to the signal ratio; note: potency is the fitted concentration of half-maximal effect)
Summary of the method: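 Tox21 10K library screened in quantitative HTS format on ESRE-bla HeLa cells, a beta-lactamase reporter under ER stress response element control; 5 hr treatment, FRET read.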

[5] = qHTS assay to identify small molecule agonists of the endoplasmic reticulum stress response signaling pathway - cell viability counter screen (AID 1159517); note: series mostly up to about 61 µM; nearly all actives have a fitted effect of over 50% in size
Summary of the method: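 Cells, HeLa ESRE-bla; density, 1,500/well; dosing, 5 hr at 37 C, 5% CO2; readout, CellTiter-Glo luminescence after 30 min RT.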

[6] = qHTS assay to identify small molecule antagonists of the retinoid-related orphan receptor gamma (ROR-gamma) signaling pathway - cell viability counter screen (AID 1159520; active = well fitted cell-killing curve with a large enough effect in the repeat runs; note: nearly all actives have a fitted effect of over 50% in size)
Summary of the method: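 Cytotoxicity was read from cellular ATP (CellTiter-Glo luminescence) after 16 hr at 37 C with 1 uM doxycycline induction. The inducer was added 2 hr after compound transfer to Tet-on ROR gamma CHO cells.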

[7] = qHTS assay to identify small molecule agonists of the AP-1 signaling pathway - cell viability counter screen (AID 1159525); note: nearly all actives have a fitted effect of over 55% in size
Summary of the method: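 Luminescent ATP readout (Cell Titer Glo, 30 min RT), normalised to DMSO and tetra n-octyl ammonium bromide controls. Cells were ME-180 AP-1-bla in 0.5% dialyzed FBS Opti-MEM, with a 5 h, 37 °C compound exposure.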

[8] = qHTS assay to identify small molecule agonists of the AP-1 signaling pathway (AID 1159526)
[9] = molecular target: Retinoic acid receptor RXR-alpha (Homo sapiens) (UniProt P19793); experiment: qHTS assay to identify small molecule agonists of the RXR signaling pathway (AID 1159527); note: nearly all actives have a fitted effect of over 35% in size
Summary of the method: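 Reporter activation is measured as beta-lactamase activity via FRET substrate cleavage (emission 460/530 nm) in HEK 293T cells expressing an RXR-alpha-driven bla construct, following 16 hr compound exposure at 37 C.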

Sequence of Retinoic acid receptor RXR-alpha (Homo sapiens) (P19793 whole entry, looked up): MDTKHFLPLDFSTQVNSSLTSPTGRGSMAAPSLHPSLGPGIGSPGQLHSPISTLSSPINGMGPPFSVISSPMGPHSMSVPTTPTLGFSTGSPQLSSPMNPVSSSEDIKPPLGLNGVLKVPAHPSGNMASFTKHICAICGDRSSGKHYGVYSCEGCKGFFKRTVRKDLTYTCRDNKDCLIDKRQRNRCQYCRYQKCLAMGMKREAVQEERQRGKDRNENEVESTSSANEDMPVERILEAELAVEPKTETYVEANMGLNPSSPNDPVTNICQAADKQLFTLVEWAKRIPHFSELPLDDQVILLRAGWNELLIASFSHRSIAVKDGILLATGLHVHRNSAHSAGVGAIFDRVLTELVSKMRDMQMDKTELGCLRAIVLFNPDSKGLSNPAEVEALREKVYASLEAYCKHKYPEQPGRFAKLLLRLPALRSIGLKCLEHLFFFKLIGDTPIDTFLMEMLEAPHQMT

Compound | Potency [1] | Potency [2] | Potency [3] | Potency [4] | Potency [5] | Potency [6] | Potency [7] | Potency [8] | Potency [9] | activity, negative = cytotoxicity [6] | viability change, negative = cytotoxic [7] | activation [8] | activation [9]
O=CC1CC=CCC1 (stereo not drawn) | inactive | inactive | inactive | inactive | inactive | inactive | inactive | inactive | inactive |  |  |  | 
C[N+]1(CC2COC(c3ccccc3)(C3CCCCC3)O2)CCCCC1 (stereo not drawn) | inactive | inactive | inactive | inactive | inactive | inactive | inactive | inactive | inactive |  |  |  | 
CC1CCC(=O)C1=O (stereo not drawn) |  |  | inactive | inactive | inactive | inactive | inactive | inactive | inactive |  |  |  | 
COc1cc2nc(N(C)CCCNC(=O)C3CCCO3)nc(N)c2cc1OC (stereo not drawn) | inactive | inactive | inactive | inactive | inactive | inactive | inactive | inactive | inactive |  |  |  | 
O=C(O)c1ccco1 |  |  | inactive | inactive | inactive | inactive | inactive | inactive | inactive |  |  |  | 
O=P(O)(OCc1ccccc1)OCc1ccccc1 | inactive |  | inactive | inactive | inactive | inactive | inactive | inactive | inactive |  |  |  | 
CN(C)CCCN1c2ccccc2Sc2ccccc21 |  |  | inactive | inactive | inactive | inactive | inactive |  |  |  |  |  | 
CCCn1cnc2c1c(=O)n(CCCCC(C)=O)c(=O)n2C | inactive | inactive | inactive | inactive | inactive | inactive | inactive | inactive | inactive |  |  |  | 
CCCCC(CC)COC(=O)CCCCCCCCC(=O)OCC(CC)CCCC (stereo not drawn) | inactive | inactive | inactive | inactive | inactive | inactive | inactive | inactive | inactive |  |  |  | 
CCCCCCCCCCO[C@@H]1O[C@H](CO)[C@@H](O)[C@H](O)[C@H]1O |  |  | inactive | inactive | inactive | inactive | inactive | inactive |  |  |  |  | 
CCC(=O)O[C@]1(C(=O)CCl)[C@@H](C)C[C@H]2[C@@H]3CCC4=CC(=O)C=C[C@]4(C)[C@@]3(F)[C@@H](O)C[C@@]21C | inactive | inactive | inactive | inactive | inactive | inactive | inactive | inactive | inactive |  |  |  | 
C=CC1CC2C=CC1C2 (stereo not drawn) | inactive | inactive | inactive | inactive | inactive | inactive | inactive | inactive | inactive |  |  |  | 
OC[C@H]1O[C@@H](OCCc2ccc(O)cc2)[C@H](O)[C@@H](O)[C@@H]1O | inactive | inactive | inactive | inactive | inactive | inactive | inactive | inactive | inactive |  |  |  | 
Brc1c2ccccc2cc2ccccc12 | inactive | inactive | inactive | 49.5 µM (active) | inactive | inactive | inactive | inactive | inactive |  |  |  | 
Nc1cc(C(=O)O)c(O)c(S(=O)(=O)O)c1 | inactive | inactive | inactive | inactive | inactive | inactive | inactive | inactive | inactive |  |  |  | 
CN(C)CCN(Cc1ccsc1)c1ccccn1 | inactive | inactive | inactive | inactive | inactive | inactive | inactive | inactive | inactive |  |  |  | 
Nc1ccc([N+](=O)[O-])c(C(F)(F)F)c1 | inactive | inactive | inactive | inactive | inactive | inactive | inactive | inactive | inactive |  |  |  | 
CCCCO | inactive | inactive | inactive | inactive | inactive | inactive | inactive | inactive | inactive |  |  |  | 
C[C@@H](c1ncncc1F)C(O)(Cn1cncn1)c1ccc(F)cc1F (stereo partly drawn) | inactive | inactive | inactive | inactive | inactive | inactive | inactive | inactive | inactive |  |  |  | 
ClCCOCCOCCCl | inactive | inactive | inactive | inactive | inactive | inactive | inactive | inactive | inactive |  |  |  | 
CCNc1cc(O)ccc1C | inactive | inactive | inactive | inactive | inactive | inactive | inactive | inactive | inactive |  |  |  | 
NCC(=O)O | inactive | inactive | inactive | inactive | inactive |  |  |  |  | -1.28% [at 19 µM] | -1.65% [at 15.8 µM] | -0.769% [at 15.8 µM] | -2.92% [at 15.8 µM]
CCCCNc1ccc(C(=O)OCCOCCOCCOCCOCCOCCOCCOCCOCCOC)cc1 | inactive | inactive | inactive | inactive | inactive | inactive | inactive | inactive | inactive |  |  |  | 
CCCCCCCCCOS(=O)(=O)O | inactive | inactive | inactive | inactive | inactive | inactive | inactive | inactive | inactive |  |  |  | 
O=[N+]([O-])c1ccc2[nH]ncc2c1 | inactive | inactive | inactive | inactive | inactive | inactive | inactive | inactive | inactive |  |  |  | 
